# Data taken from PubChem BioAssay (NCI).
# This is part of a sample that, as a whole, favours compounds with a hit. Of some 83,000 tested, about 20% had one in any assay.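 Activity criterion: percent growth below 10, measured after cells in 96-well plates were exposed to a single compound concentration for 48 hours.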 Unmarked numbers belong to inactive results. Activity calls are given as the source filed them.
# Test system: NCI-H460 lung
# Test: NCI-60 one-dose screen, 48 h (100 = growth as untreated, 0 = no growth, -100 = all killed)
# Details: 10 µM unless noted
# Experimental: Growth inhibition of the NCI-H460 human Non-Small Cell Lung tumor cell line is measured as a screen for anti-cancer activity. Cells are grown in 96 well plates and exposed to the test compound for 48 hours. Compounds are tested at a single concentration, which is 10^-5 M for most compounds. The reported endpoint is percent growth (GI% or GIPRCNT), where numbers from 0 - 100% represent growth inhibition, and numbers from -100% - 0 represent cell death. For example, a value of 40 represents 60% growth inhibition. A value of 0 means no net growth occurred over the course of the experiment. A value of -40 indicates 40% of cells at the beginning of the experiment died by the end of the experiment. A value of -100 means all cells are dead at the end of the experiment.
# NCI-60 Human Tumor Cell Lines Screen was performed using the standard one-dose NCI protocol, which is described in more detail at https://dtp.cancer.gov/discovery_development/nci-60/default.htm.
# Compounds with GIPRCNT values below 10 were considered active. Activity score was based on GIPRCNT using the following formula: […]
# Score is 0 for GIPRCNT values of 100 or above, 50 for GIPRCNT values of 0, and 100 for GIPRCNT values of -100.
row,SMILES,growth
1,Nc1cccc(S(=O)(=O)c2cccc(N)c2)c1,120%
2,CC(=O)c1cccc(Nc2ncnc3ccc(NC(=O)c4ccco4)cc23)c1,96.1%
3,CCc1ccc(-c2ccc(NC3CCCCCC3)nn2)cc1S(N)(=O)=O,104%
4,COc1ccc(NC(=O)c2ccc(C(F)(F)F)nc2Nc2ccc(Cl)cc2C)cc1Cl,7.62% (active)
5,COC(=O)C(CCC(=O)CCl)N1C(=O)c2ccccc2C1=O (stereo not given),90.1%
6,NC(N)=N/N=C/c1ccccc1,103%
7,CCN(CC)c1ccc2nc3c4ccccc4c(=O)cc-3n(-c3ccccc3)c2c1,-41.5% (active)
8,COc1ccc(-c2nc(-c3cc(OC)cc(OC)c3)[nH]c2-c2ccc(OC)cc2)cc1,48%
9,CC(=O)Nc1ccc(Cl)cc1Cl,114%
10,COC1CC(N)C2OC(c3ccccc3)OCC2O1 (stereo not given),103%
11,CCN(CC)c1ccc(C(=N)c2ccc(N(C)C)cc2)cc1,0.221% (active)
12,COCCn1c(Nc2ccc(C(=O)NO)cc2)nc2ccccc21,56.7%
13,CCCc1n(Cc2ccc3ccccc3c2)c2ccccc2[n+]1Cc1ccc2ccccc2c1,-76.1% (active)
14,COC(=O)C1(C)COP(=O)(NC23CC4CC(CC(C4)C2)C3)OC1 (stereo not given),103%
15,CNC(=O)c1cc(Oc2ccc(NC(=O)c3[nH]c(SC)nc3-c3ccc(F)cc3)cc2)ccn1,72.6%
16,COc1ccc(C2CC(c3cccc(Nc4ccnc5cc(Cl)ccc45)c3)=NN2c2ccccc2)cc1 (stereo not given),43.7%
17,CCN(CC)Cc1cc(Nc2ccnc3cc(Cl)ccc23)cc(-c2ccc(Cl)cc2)c1O,3.23% (active)
18,COc1ccc(/C(=C\c2ccc3c(c2)OCO3)C(=O)Nc2nc3ccc(F)cc3s2)cc1OC,105%
19,CCOC(=O)C1=C(C)NC(SCc2nnc(-c3ccc(Cl)cc3)o2)=NC1c1ccc(Cl)cc1 (stereo not given),79%
20,CCOC(=O)c1ccc(NCCC(=O)O)cc1,116%

row,SMILES,growth
1,O=Cc1ccc2nc(C(Cl)(Cl)Cl)ccc2c1,94.7%
2,COc1cc(NC(C)CCCN)c2ncccc2c1Oc1ccc(Cl)cc1 (stereo not given),83.8%
3,COc1cc(C2C=C(C)N=C3SC=NN32)cc(OC)c1OC (stereo not given),108%
4,COc1c(B(O)O)cccc1-c1nc2c(F)cc3n[nH]c(C)c3c2c2c1CCCC2,11.7%
5,FC(F)(F)C1=NNC(c2ccc3ccccc3c2)=NN1,101%
6,C/C(=N\NC(=S)N1CCCCC1)c1ccccn1,-23.9% (active)
7,COc1ccc(-c2nn(-c3cccc(Cl)c3)cc2/C=C2\C(=N)N(c3ccccc3)N=C2N)cc1,6.92% (active)
8,NS(=O)(=O)c1ccc(N2N=C(c3cccs3)CC2c2ccccc2O)cc1 (stereo not given),-0.156% (active)
9,CCOC(CN1CCN(CC(C)C(=O)c2ccccc2)CC1)c1ccccc1 (stereo not given),99.7%
10,CCCCCc1c(C)[nH]c(/C=C2\N=C(c3ccc[nH]3)C=C2CC)c1C,-73.3% (active)
11,C1=C\CCCCN2CC[C@H]3[C@H](CCCC/C=C\CCCN4C[C@@H](CCCCC/1)C[C@@H]3C4)C2,51.8%
12,CCc1ccc(Nc2cc(C)c3ccc(O)cc3n2)cc1,64.3%
13,C=CCn1c(C)nc2cc(Nc3nc(N4CCCC4)nc4nc[nH]c34)ccc21,0.371% (active)
14,Cc1cc(C)cc(Nc2cc(C)nc3nc(C(F)(F)F)nn23)c1,11%
15,COc1ccc2[nH]cc(C(c3ccc(Cl)cc3)N3CCCC3)c2c1 (stereo not given),101%
16,c1ccc2c(c1)cnc1ccccc12,110%
17,COc1c(-c2cc(-c3ccc(C)o3)[nH]c(=O)n2)c(O)cc2occc12,44.4%
18,NC(N)=N/N=C\c1cccc(OCc2ccccc2)c1,95.3%
19,Nc1nonc1-c1nc2ccccc2n1Cc1ccc(F)cc1,49.3%
20,CC(C)c1ccc(Cn2ccc3c4c(N)nc(NC5CC5)nc4ccc32)cc1,-84.2% (active)
